KinaseGlo FLuc: Kinase-Glo luciferase inhibition (counter-screen) | Q27757 | Kinase-Glo luciferase, ATP luminescence, 8 min | Potency, µM (top dose mostly 38.3 µM), inactives show at the top dose activity change, negative = inhibition, hits mostly inhibitors | 0.28% of 200,000 active | AID 1379; further: on the % scale 0 is the no-effect control and ±100 the full control effect; nearly all actives have a fitted effect of over 60% in size
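Kinase-Glo luciferase light output from ATP and luciferin was measured with 10 uM ATP, within the enzyme's linear range. Buffer: 50 mM imidazole pH 7.2, 50 mM KCl, 7 mM MgCl2, 0.01% Tween 20, 0.05% BSA; luminescence read after 8 min at ambient temperature.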
ELG1 genotox: genotoxicity induction in ELG1-luciferase HEK293T cells | HEK293T ELG1-luciferase reporter, luminescence, 16 h | Potency, µM (series often up to 46 µM), for inactives: at the top dose activity change, positive = activation, actives largely listed as activators | 1.3% of 330,000 active | AID 504466; further: % of control where 0% means no effect; nearly all actives have a fitted effect of over 60% in size
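DMSO vehicle served as control against compound-treated ELG1-luciferase HEK293T cells; exposure lasted 16 hr at 37 °C and 5% CO2, followed by ONE-Glo luminescence detection after 30 min.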
Rab9 promoter act: activators of Rab9 promoter; Huh7 Rab9 promoter-luciferase reporter, luminescence, 24 h; Potency, µM (top dose mostly 9.22 µM), for inactives: at the top dose activation, negative = inhibition, usual class: activators; 2.8% of 320,000 active; further: % of control where 0% means no effect; nearly all actives have a fitted effect of over 60% in size
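Luciferase signal after 10 min detection reagent at ambient indicates Rab9 promoter upregulation; stably transfected Huh7 cells were treated 24 h with compound in DMSO at 37 °C, 5% CO2.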
NPC1 prom act: activates the NPC1 promoter. Huh7 NPC1 promoter luciferase reporter, 24 h. Potency, µM (series often up to 9.22 µM), without a hit: top-dose activation, most hits filed as activators. 2.4% of 320,000 active; further: % of control where 0% means no effect; nearly all actives have a fitted effect of over 60% in size
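Luciferase expression driven by the NPC1 promoter was measured in stably transfected Huh7 cells after a 24 h compound incubation, using a luciferase reagent and a luminescence read.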
SMN2 splice enh: enhancers of SMN2 splice variant expression; AID 1458; Potency, µM (highest dose often 46.1 µM), for the others: at the top dose activity change, positive = activation, hits mostly activators; 2.8% of 210,000 active; HEK293 SMN2-luciferase splicing reporter, luminescence, 30-36 h; further: % of control where 0% means no effect; nearly all actives have a fitted effect of over 55% in size
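HEK293 cells carry an SMN2 […]–luciferase reporter in which exon 7 inclusion puts luciferase in frame. Cells were plated 10-12 h before compound addition, then incubated 30-36 h at 37C. ONE-Glo luminescence was read; sodium butyrate at 4.5 mM final served as control.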
FLuc modulator: firefly luciferase modulation, counter-screen for miR-21 project. Potency, µM (series often up to 57.5 µM), for inactives: at the top dose activity change, negative = inhibition, actives largely listed as inhibitors. purified FLuc, Km substrates, luminescence inhibition. 6.9% of 360,000 active. P08659. AID 588342;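 further: plate controls were vehicle for no effect and reference inhibitor for full effect; nearly all actives have a fitted effect of over 55% in size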
Target sequence (P08659 whole entry, looked up): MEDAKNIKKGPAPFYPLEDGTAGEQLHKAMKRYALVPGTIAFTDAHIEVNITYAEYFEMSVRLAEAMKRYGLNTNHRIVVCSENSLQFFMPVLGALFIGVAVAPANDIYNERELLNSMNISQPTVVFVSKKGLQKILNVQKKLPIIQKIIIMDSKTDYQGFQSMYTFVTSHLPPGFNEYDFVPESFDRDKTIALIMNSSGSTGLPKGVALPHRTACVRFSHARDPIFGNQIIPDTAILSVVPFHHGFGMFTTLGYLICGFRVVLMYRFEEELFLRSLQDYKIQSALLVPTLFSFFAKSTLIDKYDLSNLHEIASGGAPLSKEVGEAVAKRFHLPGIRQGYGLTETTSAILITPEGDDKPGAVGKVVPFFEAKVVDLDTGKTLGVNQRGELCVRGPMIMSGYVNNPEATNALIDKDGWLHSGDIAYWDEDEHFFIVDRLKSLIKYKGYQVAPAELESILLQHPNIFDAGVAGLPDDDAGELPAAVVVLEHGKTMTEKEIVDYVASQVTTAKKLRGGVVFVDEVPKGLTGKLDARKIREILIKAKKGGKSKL
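Biochemical qHTS of compounds, final roughly 60 µM downward over six points, against 10 nM purified firefly luciferase using Km concentrations of substrates (10 uM D-luciferin, 10 uM ATP) in Tris acetate pH 7.5 buffer; luminescence output.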
* = called active by the depositor; u = inconclusive; x = no result given; [ ] = remark or other dose. Sampled rows, rich in hits. Any-hit rate of the full collection: about 7.3%. The call rests on the fitted dose curve; in most records, active means well fitted curve in the direction sought with a large enough effect; inconclusive means small, poorly fitted or top-dose-only effect, or another doubt; inactive means no such curve, though single readings can be large; an effect the other way counts as inactive or inconclusive. Potency means the concentration at half of the fitted maximal effect.

SMILES	KinaseGlo FLuc	ELG1 genotox	Rab9 promoter act	NPC1 prom act	SMN2 splice enh	FLuc modulator
CCCc1nn(C)c(C(=O)Nc2ccc3ccccc3c2)c1Cl	-4%	u	u	u	14µM*	11µM*
COc1cc(NC(=O)c2cc3c(=O)oc4ccc(C)cc4c3s2)cc(OC)c1OC	x	x	x	x	-4%	0%
O=S(=O)(Nc1ccc2nc(-c3ccc(Br)o3)[nH]c2c1)c1ccccc1	-3%	16%	2.8µM*	2.8µM*	9%	15µM*
CCc1ccc(Sc2cc(C(=O)NCCCN3CCC(C)CC3)c3ccccc3n2)cc1	x	x	x	x	x	0%
Cc1ccc(S(=O)(=O)CC(=O)Nc2nc3ccccc3s2)cc1	x	-1%	2%	-6%	x	-7%
O=C(COC(=O)c1ccccn1)c1ccc(Br)cc1	-4%	0%	3%	1%	4%	2.4µM*
Cc1cccc2cc3ccc4ccccc4c3cc12	-5%[7.66 µM]	x	x	x	-5%[9.22 µM]	x
CCOc1ccc2nc(N3CCC(C(=O)N4CCN(c5ncccn5)CC4)CC3)sc2c1	x	-1%	17%	u	x	12µM*
CCOC(=O)c1cc(-c2ccc(F)cc2)n(CCC(=O)NC2CCC(C)CC2)c1C (stereo not given)	x	x	x	x	x	-7%
CCOc1ccc(-c2nnc(SCC(=O)N3CCOCC3)o2)cc1	-2%	u	2.2µM*	u	u	11µM*
O=C(CSc1nccn1-c1ncc(C(F)(F)F)cc1Cl)c1ccc(Br)cc1	-3%	u	1.6µM*	3.5µM*	-34%	-18%
COc1ncc2nc(C)c(=O)n(CCC#N)c2n1	0%	x	x	x	-2%	x
CSc1ccc(CCNC(=O)CCc2c(C)nc3c(-c4ccccc4)c(C)nn3c2C)cc1	x	x	x	x	1%	0%
Cc1ccc2nc(NC(=O)c3ccc(Cl)s3)sc2c1	1%	4.6µM*	0.56µM*	1µM*	13µM*	1.7µM*
O=C(NCC1CCCO1)c1cc(-c2ccccc2F)no1 (stereo not given)	x	u	2.8µM*	u	x	15µM*
O=C=Nc1ccc(Cc2ccc(N=C=O)cc2)cc1	x	x	x	x	-7%	x
CC1CCCN(C(=S)Nc2ccc(F)cc2)C1 (stereo not given)	1%	-5%	3%	-1%	0%	-18%
Oc1ccc(-c2nc3ccccc3s2)cc1	x	3.7µM*	2.8µM*	2.8µM*	x	1.9µM*
O=C(/C=C/c1cccc(F)c1)Nc1cc(S(=O)(=O)N2CCOCC2)ccc1Cl	x	-7%	x	x	x	x
COc1ccc2c(C)nc(Nc3nc(C)c(C)c(=O)[nH]3)nc2c1	-6%	u	u	u	3%	9.5µM*
COc1ccc(C(=O)NC(=S)NC(C)(C)C)cc1Br	4%	9%	u	29%	17%	11µM*
Cc1snc(SCC(=O)c2ccc(F)cc2)c1C#N	-2%	10%	2.8µM*	u	20%	u
COc1cc2cc(CN(CCc3ccccc3C)C(=S)NCCCN(C)C)c(=O)[nH]c2cc1OC	2%	0%	-1%	-3%	-1%	0%
Cc1ccc2cccc(NC(=O)COc3ccccc3[N+](=O)[O-])c2n1	x	x	x	x	x	0%
Cc1cc2ccc3ccccc3c2cc1CN(C)C	x	6%	24%	10%	x	7.6µM*
SMILES	KinaseGlo FLuc	ELG1 genotox	Rab9 promoter act	NPC1 prom act	SMN2 splice enh	FLuc modulator
O=C(O)CC[C@]1(C(=O)O)CCC(=O)c2ccccc21	-3%[7.66 µM]	x	x	x	2%[9.22 µM]	x
CC(/C=C/C(=O)NO)=C\[C@@H](C)C(=O)c1ccc(N(C)C)cc1	1%[39.9 µM]	x	x	x	1.4µM*	x
O=C(NCc1ccccc1)c1noc2c1CCCCC2	1%	u	1.6µM*	3.5µM*	25µM*	21µM*
CCCCC(=O)Nc1ccc2c(c1)oc1ccccc12	2%	u	3.5µM*	u	14µM*	8.5µM*
Cc1ccccc1Nc1nc(N)nc(COC(=O)c2ccccc2)n1	-2%	u	2.2µM*	u	u	15µM*
Cc1ccccc1SCCNC(=O)c1ccccc1Br	2%	18%	u	22%	27%	24µM*
CC(C)(O)c1cc(=O)sc2nc3ccccc3n12	-7%	u	0.56µM*	3.5µM*	14µM*	9.5µM*
C=CCN(C(=O)C1CSC2(C)CCC(=O)N12)c1nc(-c2ccccc2)cs1 (stereo not given)	x	18µM*	7%	1%	x	-1%
CSc1ccccc1NC(=O)Nc1ccc(Cl)cc1	-2%	u	u	u	-31%	11µM*
CCC(Cc1ccccc1)NC(=O)CN1C(=O)COc2ccc(S(=O)(=O)N3CCCCCC3)cc21 (stereo not given)	x	x	x	x	2%	-4%
Cc1cc(NC(=O)c2ccccc2)no1	x	u	u	u	x	24µM*
Cc1cc(NC(=O)/C=C/c2ccco2)ccc1NC(=O)c1ccccc1	-20%	0%	10%	0%	x	u
O=C(Nc1ccc(C(=O)O)cc1)/C(=C\c1ccc2c(c1)OCO2)NC(=O)c1ccc(Br)o1	2%	4%	0%	-1%	16%	-12%
COc1ccc(-c2cc([C@H](O)C3CCCCN3)c3ccccc3n2)cc1 (stereo not given in full)	-25%[7.66 µM]	x	x	x	-4%[9.22 µM]	x
Cc1ccnc(NC(=O)c2ccc(S(=O)(=O)N3CCCCCC3)cc2)c1	x	11%	27%	16%	x	8.5µM*
O=C(NC(=S)Nc1ccc(N2CCCCC2)cc1)c1ccco1	-1%	u	1.1µM*	1µM*	x	3.4µM*
Cc1ccc(-c2nc(C#N)c(NCCc3ccccn3)o2)cc1	-5%	u	u	3.5µM*	u	u
Cn1sc(NC(=O)c2ccccc2Cl)nc1=O	-4%	4%	-1%	-8%	u	19µM*
Cc1ccc(NC(=O)CCNS(=O)(=O)c2cccs2)cc1F	x	3%	-4%	0%	7%	-18%
COc1ccc(Cl)cc1NC(=O)C(=O)N/N=C/c1cc(C)n(-c2ccc(C)cc2)c1C	-4%	1%	-1%	-3%	9%	3.4µM*
COc1cc2c(cc1OC)C1O[C@](CCCCN3C(=O)c4ccccc4C3=O)(C2)OC2=C1C(=O)OC1(CCCCC1)C2	x	x	-3%[1.84 µM]	1%[1.84 µM]	x	-1%[11.5 µM]
Cn1c(Nc2ccccc2)nc2ccccc21	x	6%	21%	15%	x	u
Cc1ccnc(NC(=O)CSc2ccc3c(c2)OCCO3)c1	x	18µM*	5%	18%	x	u

Assay outcomes from PubChem BioAssay.
